# Experimental data published in PubChem BioAssay (NCI).
# The panel holds about 83,000 compounds, 20% with a hit somewhere; the sample as a whole holds those more often.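 Values shown are percent growth following 48 h exposure of cells in 96-well plates to a single concentration of compound; below 10 was considered active.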 Values without a mark were called inactive. Active and inactive are the calls of the source.
# Tested on: U251 CNS
# Assay: NCI-60 one-dose screen, 48 h (100 = growth as untreated, 0 = no growth, -100 = all killed)
# Conditions: 10 µM unless noted
# Protocol: Growth inhibition of the U251 human tumor cell line is measured as a screen for anti-cancer activity. Cells are grown in 96 well plates and exposed to the test compound for 48 hours. Compounds are tested at a single concentration, which is 10^-5 M for most compounds. The reported endpoint is percent growth (GI% or GIPRCNT), where numbers from 0 - 100% represent growth inhibition, and numbers from -100% - 0 represent cell death. For example, a value of 40 represents 60% growth inhibition. A value of 0 means no net growth occurred over the course of the experiment. A value of -40 indicates 40% of cells at the beginning of the experiment died by the end of the experiment. A value of -100 means all cells are dead at the end of the experiment.
# NCI-60 Human Tumor Cell Lines Screen was performed using the standard one-dose NCI protocol, which is described in more detail at https://dtp.cancer.gov/discovery_development/nci-60/default.htm.
# Compounds with GIPRCNT values below 10 were considered active. Activity score was based on GIPRCNT using the following formula: […]
# Score is 0 for GIPRCNT values of 100 or above, 50 for GIPRCNT values of 0, and 100 for GIPRCNT values of -100.
row,Structure (SMILES),growth
1,COc1cc2c(=O)n(CCN(C)C)c3c4cc5c(cc4ccc3c2cc1OC)OCO5,-4.24% (active)
2,CCOC(=O)c1cc(C(=O)c2ccc(OC)c(OC)c2)n2ccc(/C=C/c3cc[n+](CC(=O)c4ccc(OC)c(OC)c4)cc3)cc12,95.5%
3,N#CC(C(=O)/C(=N/NC(=O)c1ccccc1O)C(C#N)c1ccccc1)c1ccccc1 (stereo not given),6.45% (active)
4,O=Cc1cc2ccccc2nc1Oc1ccc(C(F)(F)F)cc1,81.6%
5,Cc1ccc(-c2csc(NC(=O)CSc3nc(-c4ccccc4)cc(=O)[nH]3)n2)cc1,92.2%
6,CCCCOc1ccc(/C=N/Nc2cc(C)nc3ccc(Br)cc23)cc1,-53.5% (active)
7,Cc1ccc(C(=O)/C(=C\c2ccc([N+](=O)[O-])cc2)S(=O)Cc2ccc(Cl)cc2)cc1 (stereo not given),9.49% (active)
8,CC(C)N1C(=O)S/C(=C2/SC(=O)N(C(C)C)C2=O)C1=O,96.3%
9,Cc1c(C(=O)NCCC(=O)NO)sc2ncnc(Nc3ccc(F)c(Cl)c3)c12,102%
10,N#C/C(=C\c1ccccn1)c1nc2cc(Cl)ccc2s1,73.8%
11,Cc1ncc(C(=O)Nc2ccc(CN3CCN(C)CC3)c(C(F)(F)F)c2)cc1C#Cc1cnc(N)cc1C#N,-98.6% (active)
12,COc1cc2cc(CN3CCN(c4nccc(-c5ccc6ccccc6c5)n4)CC3)c(=O)[nH]c2cc1OC,22.9%
13,COc1cc(/C=C/c2cc(O)c(C(C)=O)c(O)c2)cc2c1O[C@]1(C)CC[C@@H](O)C(C)(C)[C@H]1C2,36.1%
14,C[C@H]1[C@H](C)CC[C@]2(C(=O)Nc3ccc4ncccc4c3)CC[C@]3(C)C(=CC[C@@H]4[C@@]5(C)CCCNC(C)(C)[C@@H]5CC[C@]43C)[C@H]12,-86.3% (active)
15,CCOc1ccc(/C=N/Nc2cc(C)nc3ccc(Br)cc23)cc1,77.5%
16,CCCOc1ccc(/C=N/Nc2cc(C)nc3ccc(Br)cc23)cc1,25.7%
17,N#CC1C(C#N)C(C(=O)c2ccc(Br)cc2)N2c3ccccc3C=CC12 (stereo not given),84.6%
18,Cc1nc2sccn2c1-c1nc2sccn2c1/C=C1/C(=O)Nc2ccccc21,24.6%
19,COc1cc(F)c(/C=C/c2cc(/C=C/c3cc(OC)c(OC)cc3F)on2)cc1OC,83.1%
20,O=C1c2ccc3c4c(ccc(c24)C(=O)N1CCCNCc1ccccc1Cl)C(=O)N(CCCNCc1ccccc1Cl)C3=O,-52.8% (active)

row,Structure (SMILES),growth
1,COc1cc(/C(C)=C(\c2ccc(Cl)cc2)c2ccc(OCCN(C)C)cc2)ccc1F,44.3%
2,O=C(c1nc2ccccc2[nH]1)C1C(c2ccc(Br)cc2)C2CC3CCCC[C@H]3N2[C@@]12C(=O)Nc1cc(Cl)ccc12 (stereo not given in full),43.9%
3,CCOC(=O)/C(C#N)=C1/NNC(=Nc2cccnc2)S1,94.1%
4,O=C1c2ccc3c4c(ccc(c24)C(=O)N1CCCNCc1ccccc1F)C(=O)N(CCCNCc1ccccc1F)C3=O,-85.6% (active)
5,COC(=O)/C=C1\S/C(=N\NC(=O)c2cc3ccc2/C=C\c2ccc(cc2)/C=C\3)N(c2ccccc2)C1=O,15.8%
6,Cc1cc(C)c(S(=O)(=O)Oc2ccccc2[N+](=O)[O-])c(C)c1,29.7%
7,O=C(N/N=C/c1cc2ccccc2n2nnnc12)Nc1ccccc1,104%
8,O=C1Nc2ccc(F)cc2/C1=C\c1c(-c2ccccc2)nc2ccccn12,82.7%
9,C=C1C(=O)O[C@H]2[C@H]1CC/C(COC(=O)NCc1c[nH]c3ccc(Cl)cc13)=C\CC[C@@]1(C)O[C@@H]21,-3.11% (active)
10,CC(=O)O[C@H]1Cc2c([nH]c3ccccc23)[C@@H](c2ccc(Cl)cc2)N1C(=O)CCNC(C)(C)C,50.6%
11,Cc1nn(-c2ccccc2)c(Cl)c1/C=C/C(=O)c1ccc(F)cc1,75.9%
12,CCSCC1CC(O)(c2ccccc2)CC(c2ccc(F)cc2)O1 (stereo not given),20.8%
13,O=C(Nc1ncc(Cc2cc(Cl)ccc2Cl)s1)c1cccs1,51.8%
14,COc1ccc(CCn2cncc2-c2c[nH]c3ccccc23)cc1,95.7%
15,Cn1c(-c2c(N)n(CCCN3CCOCC3)c3nc(C#N)c(C#N)nc23)nc2ccccc21,67.8%
16,Cc1cc2cc3ccc(N(C)C)cc3nc2cc1N,-2.3% (active)
17,O=C(/C=C(/C=C/c1csc2ccccc12)OB(F)F)/C=C/c1csc2ccccc12,17.1%
18,Cc1nc(N)nc(N[C@@H](C)c2nc3cccc(NCc4ccc(C(=O)NO)cc4)c3c(=O)n2-c2ccccc2)n1,52.7%
19,CCN(Cc1ccccc1)c1ccc(C=O)cc1,92%
20,COc1cc2nc(-c3ccc(C(F)(F)F)cc3)cc(OCCN3CCCCC3)c2cc1OC,72.3%
